Measured values taken from PubChem BioAssay.
Unmarked numbers belong to inactive results. Inconclusive results are not listed. Activity calls are given as the source filed them. Unless noted, the rule behind the calls is not given here.

Assays:
[1] = antimalarial activity against Dd2 strain (AID 2302;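 active = growth inhibition above 50% at the single 2 µM test dose, taken to imply half-maximal potency below 2 µM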;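 note: 0% = DMSO untreated growth and 100% = chloroquine plus artemisinin killed control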); settings: P. falciparum Dd2 in RBCs, LDH growth readout, 72 h; at 2 µM; stronger effect = higher value
[2] = HepG2 cytotoxicity, primary screen, cytotoxicity control for P. falciparum antimalarial project, cell-based, ATP luminescence (AID 2303;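 active = inhibition above 50%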;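 note: 0% = DMSO wells and 100% = digitonin-killed cells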); settings: HepG2 viability, 24-48 h, at 10 µM, stronger effect = higher value
[3] = biological target: L-lactate dehydrogenase (Plasmodium falciparum (isolate CDC / Honduras)) (UniProt Q27743); test: PfLDH activity inhibition – cell lysate, 3D7 strain, counter-screen for P. falciparum growth inhibition project (AID 2304);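 note: 0% = vehicle and 100% = reference inhibitor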; settings: P. falciparum 3D7 crude extract, LDH APAD/NBT absorbance; at 2 µM; stronger effect = higher value
[4] = inhibition of 3D7 malaria parasite growth – strain 3D7 (AID 2306);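 note: 0% = DMSO wells and 100% = chloroquine plus artemisinin control wells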; settings: P. falciparum 3D7 erythrocytic growth, LDH absorbance, 72 h; at 2 µM; stronger effect = higher value
[5] = protection of motor neurons from glutamate death, cell-based, TUNEL DNA degradation staining, MNGlu (AID 1594); settings: glutamate-induced death, at 1 µM, stronger effect = higher value

Chain of L-lactate dehydrogenase (Plasmodium falciparum (isolate CDC / Honduras)) (Q27743 whole entry, looked up): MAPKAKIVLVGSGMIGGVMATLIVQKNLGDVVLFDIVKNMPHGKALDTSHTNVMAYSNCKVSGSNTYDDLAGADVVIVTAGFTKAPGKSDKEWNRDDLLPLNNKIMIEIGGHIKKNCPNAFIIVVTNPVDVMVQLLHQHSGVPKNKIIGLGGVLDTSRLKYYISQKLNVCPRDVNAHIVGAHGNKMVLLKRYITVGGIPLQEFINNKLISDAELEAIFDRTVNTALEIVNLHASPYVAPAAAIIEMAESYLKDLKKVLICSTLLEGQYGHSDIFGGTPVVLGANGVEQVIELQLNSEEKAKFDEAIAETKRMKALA

Structure (SMILES)	growth inhibition [1]	inhibition [2] [%]	inhibition [3] [%]	growth inhibition [4]	protection [5]
C[C@@H]1C[C@@H]([C@H](O)CC2CC(=O)NC(=O)C2)C(=O)[C@@H](C)C1	87% (active)	46	-5	96% (active)	
CC(CCc1ccccc1)NC(C)C(O)c1ccc(O)cc1 (stereo not given)					40% (active)
